# In the library only some 3.5% were active in any assay of this set; here they are far more common.
# MITF inh: MITF inhibitors, primary screen, biochemical, AlphaScreen, human; Microphthalmia-associated transcription factor (Homo sapiens), O75030; AlphaScreen MITF homodimerization, bead proximity signal; inhibition, % at 2.6 µM; 0.91% of 650,000 active; AID 1259374, 2018; in the data active = inhibition above about 50%;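 note: 0% = vehicle wells with protein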
# GPR151 activ: activators of human GPR151, primary screen, cell-based, PathHunter beta-arrestin, luminescence. PathHunter beta-arrestin GPR151 cells. activation, % at 11.2 µM. 1% of 650,000 active. AID 1508602, 2020; in the data active = activation above about 4.9%;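 note: 0% = median of compound wells and 100% = cells with positive control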
# FBW7 activator: FBW7 E3 ligase activators, primary screen, biochemical, AlphaScreen, human; normalized activity (activation), % at 26.1 µM; F-box/WD repeat-containing protein 7 (Homo sapiens), Q969H0; 0.13% of 650,000 active; AlphaScreen FBW7–phospho-cyclin E peptide binding, activator screen; in the data active = normalized activity above about 1.9%;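 note: purified mutant Fbw7 with reduced substrate affinity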
# Target sequence (Q969H0 whole entry, looked up): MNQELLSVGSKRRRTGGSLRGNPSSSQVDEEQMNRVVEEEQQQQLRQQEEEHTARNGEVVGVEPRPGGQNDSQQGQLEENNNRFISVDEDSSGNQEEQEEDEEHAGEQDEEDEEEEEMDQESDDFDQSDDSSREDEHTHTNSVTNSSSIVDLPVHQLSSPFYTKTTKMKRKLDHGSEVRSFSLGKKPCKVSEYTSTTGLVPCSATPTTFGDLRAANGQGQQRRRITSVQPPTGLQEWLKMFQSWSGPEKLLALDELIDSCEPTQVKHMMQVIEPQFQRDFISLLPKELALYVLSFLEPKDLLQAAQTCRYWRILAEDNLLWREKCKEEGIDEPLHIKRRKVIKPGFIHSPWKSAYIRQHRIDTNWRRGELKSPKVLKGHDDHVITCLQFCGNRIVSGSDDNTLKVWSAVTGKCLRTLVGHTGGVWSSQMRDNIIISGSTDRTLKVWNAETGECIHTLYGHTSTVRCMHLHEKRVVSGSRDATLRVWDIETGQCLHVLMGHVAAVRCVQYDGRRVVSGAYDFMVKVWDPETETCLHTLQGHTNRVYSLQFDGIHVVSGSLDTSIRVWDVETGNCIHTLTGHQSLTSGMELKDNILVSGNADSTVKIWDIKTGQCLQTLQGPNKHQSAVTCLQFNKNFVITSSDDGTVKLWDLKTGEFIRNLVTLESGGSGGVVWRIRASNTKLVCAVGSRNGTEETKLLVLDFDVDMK
# TEAD-YAP block: TEAD-YAP interaction inhibition, primary screen, TEAD-YAP interaction inhibitor project, luminescence, HEK-TIYL cells. inhibition, % at 9.12 µM. AID 1259422, 2018. TEAD-Gal4/YAP UAS-luciferase luminescence. 1.4% of 640,000 active; in the data active = inhibition above about 32%;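 note: 0% = median of test compound wells and 100% = reference inhibitor wells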
# * = called active by the depositor; ! = not confirmed by another sample.
SMILES,MITF inh,GPR151 activ,FBW7 activator,TEAD-YAP block
c1cc(-n2cnc3c(Nc4ccc5c(c4)OCO5)nc(N4CCN(Cc5ccc6c(c5)OCO6)CC4)nc32)cs1,2.6,-0.3,-0.3,-11.5
CN1CCC(N(C)C2CC(=O)N(c3ccccc3)C2=O)CC1 (stereo not drawn),0.3,-0.4,0.3,-4.2
CCOc1cccc(-c2cc(C(=O)N/N=C(\C)c3cccs3)[nH]n2)c1,13.7,1.4,0.1,-9.5
O=C(CN1C(=O)CCc2ccccc21)N1CCN(c2ccccn2)CC1,5.7,0.6,0.0,1.8
Cc1c(C(=O)OC(C)C)[nH]c2c1C(=O)CC(c1cccs1)C2 (stereo not drawn),-0.7,0.9,0.1,60.1*
O=c1oc2cc(O)ccc2cc1-c1nc(-c2cccs2)cs1,-17.9,-10.3,0.2,77.3*
COc1ccc(O)c(/C=N/Nc2ccccn2)c1,73.1*,-0.5,-0.4,-55.4
CCOc1ccc(C2CC(c3ccc(OC(F)F)cc3)n3nnnc3N2)cc1Cl (stereo not drawn),-5.7,-0.4,0.3,7.7
O=[N+]([O-])c1c(N2CCCCC2)ncnc1N1CCCCC1,4.8,4.7,-0.1,-3.6
Cc1ccc(-c2ncn(-c3ccc(Nc4nccc(-c5ccc(S(C)(=O)=O)c(N6CCCC(O)C6)c5)n4)cc3)n2)cn1 (stereo not drawn),12.2,0.8,-0.2,38.2*
Cc1ccc(C)c(NS(=O)(=O)c2c(C)ccc3nsnc23)c1,-8.9,0.6,-0.2,-4.7
O=c1c2cnn(-c3ccccc3)c2nnn1Cc1cccnc1,14.3,0.1,1.9*,1.1
CN(C1=C(N2CCOCC2)C(=O)c2ccccc2C1=O)c1ccccc1,51.0*,0.7,-0.7,14.4
COc1ccc(/C=N\Nc2ncccc2[N+](=O)[O-])c(OC)c1,1.9,-7.1,-0.5,41.0*
CNS(=O)(=O)c1cccc(C(=O)OCC(=O)c2cc3ccccc3o2)c1,-9.0,0.7,0.1,-4.7
CC(C)(C)NC(=O)CSc1ncn[nH]1,-2.8,0.7,-0.1,8.8
Cc1nn(-c2nc3ccccc3[nH]2)c(=O)c2ccccc12,2.2,-8.8,0.0,97.4*
O=C(Nc1ccccc1S)c1cc2c(ccc3ccccc32)oc1=O,14.8,0.9,0.3,0.4
Nc1c(C(=O)Nc2ccc(Br)cc2)sc2nc3c(cc12)C(=O)CCC3,-8.2,1.5,-0.1,-4.9
COc1ccc(C2CC(=O)C3=C(C2)NC(C)=C(C(=O)OC2CCCC2)C3c2cccc([N+](=O)[O-])c2)cc1OC (stereo not drawn),14.2,0.7,0.1,41.9*
CCN(CC)c1ccc(-c2c3cc(O)c(=O)cc-3oc3cc(O)c(O)cc23)cc1,109.9*,-2.2,-0.3,10.3
O=C(N/N=C/c1ccc(O)c2ncccc12)c1cccc(Br)c1,103.3*,-0.3,-0.3,37.9*
Cn1c(=O)c2c(ncn2CCn2cnc3c2c(=O)n(C)c(=O)n3C)n(C)c1=O,1.7,-2.0,0.2,0.5
O=C(Nc1ccc(Nc2ccccc2)cc1)c1ccc(C(=O)c2ccccc2)o1,9.4,2.8,-0.1,43.1*
Cc1ccc(NC(=O)C2CC3CCCN3C23C(=O)N(C)c2ccccc23)cc1C (stereo not drawn),-22.4,-0.1,-0.1,6.5
SMILES,MITF inh,GPR151 activ,FBW7 activator,TEAD-YAP block
COc1ccc(-c2ccc(NS(=O)(=O)c3cc(C)cc(C)c3)cc2)nn1,17.3,0.2,1.9*,-6.6
Cc1ccc(NC(=O)CNCc2cccs2)c(Br)c1,10.3,1.6,3.8*,-30.7
CCN(CC)c1ccc(N2CCN(S(=O)(=O)c3cc(C)ccc3OC)CC2)nn1,8.6,0.9,0.0,53.8*
CC(=O)Nc1ccc(NC(=O)CCn2c(=S)oc3ccccc32)cc1,7.5,0.4,1.0,-2.4
CCN(CC)c1nc(NC(C)(C)C)nc(SCC(N)=O)n1,-14.6,-2.2,-0.1,3.1
COC(=O)C(C)n1c(=O)c2c(nc3n(-c4cc(C)cc(C)c4)c(C)c(C)n23)n(C)c1=O (stereo not drawn),-11.2,0.4,0.0,11.6
CC1=C(C(=O)OC2CCCCC2)C(c2cccnc2)C2=C(CC(c3ccc(Cl)cc3)CC2=O)N1 (stereo not drawn),-3.6,-0.4,0.3,37.6*
CCN(CC)c1ccc(/C=N/NC(=O)c2cc(Cl)ccc2O)c(O)c1,0.5,-0.9,-0.1,-5.0
COc1ccccc1N(CCOC(=O)/C=C/c1cccc(Cl)c1)C1=NS(=O)(=O)c2ccccc21,-13.9,1.7,-0.2,0.2
COc1cccc(C(=O)N2CCN(Cc3cc(OC)c(OC)c(OC)c3)CC2)c1,48.5,1.4,-0.3,-5.8
O=C(NCc1cccc(C(F)(F)F)c1)c1cccc(Nc2ccc(N3CCOCC3)cc2)n1,16.3,3.9,0.2,62.3*
Cn1cc(-c2ccc3cnc(Nc4ccc(-n5cnc(-c6ccc(=O)[nH]c6)n5)cc4)nc3c2)cn1,20.3,-2.2,1.0,39.8*
CCOCCCNC(=O)COc1ccc(S(=O)(=O)NC(C)c2ccccc2)cc1 (stereo not drawn),-10.4,-2.2,-0.2,-1.4
C=CCNC(=O)C1CCCN(c2nc3ccccc3n2C)C1 (stereo not drawn),1.9,-1.2,-0.1,9.9
COc1ccc(-c2nc(C(N)=O)c3[nH]c(=O)n(-c4ccc(C)cc4)c3n2)cc1O,-6.4,0.3,-0.3,67.2*
CCN(CC)C(=O)C1CCCN(Cc2ccc(C)o2)C1 (stereo not drawn),38.9,0.4,-0.1,14.6
Oc1c(Br)cc(CN2CCOCC2)c2cccnc12,101.5*,0.3,-0.9,75.0*
Cc1cccc(NC(=O)c2cc([N+](=O)[O-])ccc2Cl)c1O,10.1,-1.6,0.7,32.8*
COc1ccc(Nc2cc(-c3cncc(-c4ccccc4)c3)nc(C)n2)cc1,-1.4,0.0,-0.1,49.7*
CCOC(=O)CSc1nc2sc3c(c2c(=O)n1C1CCCCC1)CCN(C)C3,3.9,-0.5,2.3*,15.2
C/C(=N\Nc1ccc(Cl)cc1)c1ccccc1O,18.3,0.8,0.2,1.4
CCOC(=O)C1=C(C)N=c2s/c(=C\c3ccc(OCc4ccc(Cl)cc4)cc3)c(=O)n2C1c1ccc2c(c1)OCO2 (stereo not drawn),-5.9,0.6,-0.2,-4.9
Cc1ncn(-c2ccc(Nc3ncc4cccc(-n5cccn5)c4n3)cc2)n1,2.2,2.5,0.1,42.8*
COc1ccccc1COn1c(=O)c(-c2ccccc2)[n+]([O-])c2ccccc21,11.1,-0.3,-0.1,0.1
COc1cc(/C=N/NC(=O)CCN2CCN(C)CC2)cc(OC)c1O,51.4*,-0.2,-0.1,-1.1
SMILES,MITF inh,GPR151 activ,FBW7 activator,TEAD-YAP block
O=C(Nc1ccc(O)cc1)c1ccccc1Br,-0.7,-0.2,0.4,75.7*
COc1cccc(C2=Nn3c(nnc3-c3ccccc3O)SC2)c1,-7.8,-0.9,0.7,-1.4
Cc1ccc(/C=C2/SC(N3CCN(C)CC3)=NC2=O)cc1,57.9*,-1.1,-0.1,2.9
Cc1ncn(-c2ccc(Nc3nccc(Nc4ccccc4-c4ccn[nH]4)n3)cc2)n1,0.7,1.6,-0.3,64.0*
O=C1OC(c2ccc(Cl)c([N+](=O)[O-])c2)=N/C1=C\c1cccc(F)c1,-19.3,1.1,2.0*,3.9
CCCOC(=O)C1=C(C)NC2=C(C(=O)CC(c3ccc(OC)c(OC)c3)C2)C1c1cccc(Cl)c1 (stereo not drawn),7.6,0.4,0.6,35.1*
COCCOC(=O)c1[nH]c2c(c1C)C(=O)CC(c1cccs1)C2 (stereo not drawn),15.5,-0.5,0.9,48.9*
Cc1ccc2c(c1)N(C(=O)N1CCC(C(=O)NCc3ccc(Cl)cc3)CC1)CCO2,-8.2,-1.0,0.5,3.8

# Screening data: PubChem BioAssay, The Scripps Research Institute Molecular Screening Center
